Experiments:
Experiment in all cases: log2 ratio of Biotin-Ahx-Ub-VS probe labelling (fragment/DMSO); higher = less target engagement (more negative = stronger competition), active = hit call of the paper (q ≤ 0.05, log2 ratio ≤ -1)
Conditions in all cases: compound concentration: 200 uM; treatment time: 3 h
ALG13 = molecular target: T1, ALG13 (UniProt Q9NP73)
T1 sequence (whole entry): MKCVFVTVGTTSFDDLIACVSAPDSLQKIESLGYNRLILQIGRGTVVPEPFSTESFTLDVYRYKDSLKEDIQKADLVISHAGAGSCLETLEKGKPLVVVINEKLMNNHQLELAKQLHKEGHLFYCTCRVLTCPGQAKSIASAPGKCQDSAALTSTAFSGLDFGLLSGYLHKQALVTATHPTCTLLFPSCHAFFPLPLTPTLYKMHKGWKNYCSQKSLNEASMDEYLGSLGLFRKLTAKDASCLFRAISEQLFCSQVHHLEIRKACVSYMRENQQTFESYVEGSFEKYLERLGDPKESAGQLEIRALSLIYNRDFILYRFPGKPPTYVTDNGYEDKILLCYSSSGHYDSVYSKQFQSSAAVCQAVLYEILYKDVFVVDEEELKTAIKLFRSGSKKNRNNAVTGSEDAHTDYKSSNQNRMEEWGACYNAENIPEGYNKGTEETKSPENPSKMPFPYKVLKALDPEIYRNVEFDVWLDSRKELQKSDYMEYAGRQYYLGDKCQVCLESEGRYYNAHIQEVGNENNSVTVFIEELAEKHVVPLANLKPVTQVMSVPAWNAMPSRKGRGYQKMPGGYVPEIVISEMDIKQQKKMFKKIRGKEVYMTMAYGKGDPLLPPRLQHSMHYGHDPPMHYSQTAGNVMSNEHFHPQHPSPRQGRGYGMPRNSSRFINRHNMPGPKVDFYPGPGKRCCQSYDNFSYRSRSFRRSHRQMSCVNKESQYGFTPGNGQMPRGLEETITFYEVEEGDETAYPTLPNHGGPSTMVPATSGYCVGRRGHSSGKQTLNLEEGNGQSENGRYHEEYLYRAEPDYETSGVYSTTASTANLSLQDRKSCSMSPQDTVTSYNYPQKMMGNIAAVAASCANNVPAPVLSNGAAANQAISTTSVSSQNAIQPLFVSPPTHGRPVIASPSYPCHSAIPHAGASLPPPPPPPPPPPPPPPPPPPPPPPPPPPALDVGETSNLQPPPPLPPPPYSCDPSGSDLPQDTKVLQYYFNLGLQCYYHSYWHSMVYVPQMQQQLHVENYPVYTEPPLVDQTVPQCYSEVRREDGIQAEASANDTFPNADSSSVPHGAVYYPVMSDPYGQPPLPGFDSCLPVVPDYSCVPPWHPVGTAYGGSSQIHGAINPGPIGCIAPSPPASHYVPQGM
Procedure, shortened: (§1)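 HEK293T lysate (495 µg per sample, in Tris/CHAPS/IGEPAL buffer with protease inhibitors) was exposed in triplicate for 3 h to fragment at 200 µM or to vehicle, then to Biotin-Ahx-Ub-VS at 0.5 µM final for 1 h. Labelled DUBs were enriched on NeutrAvidin, digested with LysC and trypsin, and analysed by diaPASEF LC-MS/MS. Spectronaut label-free quantities were normalised to the global median, and values are average log2 ratios of fragment over vehicle from an unpaired t-test. Only proteins with ≥2 unique peptides were used.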

ATXN3 = ATXN3 (UniProt P54252)
Procedure, shortened: as §1

BAP1 = molecular target: T2, BAP1 (UniProt Q92560)
T2 sequence (whole entry): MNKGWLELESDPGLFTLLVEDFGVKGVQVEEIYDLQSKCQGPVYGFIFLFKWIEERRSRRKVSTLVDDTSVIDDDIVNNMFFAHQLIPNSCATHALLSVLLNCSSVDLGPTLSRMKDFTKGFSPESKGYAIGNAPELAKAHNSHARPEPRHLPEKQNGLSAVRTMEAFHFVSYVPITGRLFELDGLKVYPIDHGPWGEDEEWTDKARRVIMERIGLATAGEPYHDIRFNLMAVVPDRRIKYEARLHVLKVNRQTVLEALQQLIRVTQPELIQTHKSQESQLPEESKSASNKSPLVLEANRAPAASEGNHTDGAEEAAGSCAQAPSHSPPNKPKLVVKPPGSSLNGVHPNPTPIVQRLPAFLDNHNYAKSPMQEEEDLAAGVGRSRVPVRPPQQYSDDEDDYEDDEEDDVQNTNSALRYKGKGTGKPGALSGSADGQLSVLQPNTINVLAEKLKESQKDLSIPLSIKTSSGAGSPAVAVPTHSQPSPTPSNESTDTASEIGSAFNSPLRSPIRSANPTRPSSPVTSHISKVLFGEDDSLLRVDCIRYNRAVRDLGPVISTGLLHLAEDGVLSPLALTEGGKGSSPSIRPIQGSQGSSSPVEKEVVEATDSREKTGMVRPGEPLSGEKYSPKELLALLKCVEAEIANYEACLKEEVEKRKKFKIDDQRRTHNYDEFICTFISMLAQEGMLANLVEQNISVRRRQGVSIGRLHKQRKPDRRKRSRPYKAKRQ
Procedure, shortened: as §1

EIF3F = EIF3F (UniProt O00303)
Procedure, shortened: as §1

EIF3H = EIF3H (UniProt O15372)
Procedure, shortened: as §1

FAM105A = molecular target: T3, FAM105A (UniProt Q9NUU6)
T3 sequence (whole entry): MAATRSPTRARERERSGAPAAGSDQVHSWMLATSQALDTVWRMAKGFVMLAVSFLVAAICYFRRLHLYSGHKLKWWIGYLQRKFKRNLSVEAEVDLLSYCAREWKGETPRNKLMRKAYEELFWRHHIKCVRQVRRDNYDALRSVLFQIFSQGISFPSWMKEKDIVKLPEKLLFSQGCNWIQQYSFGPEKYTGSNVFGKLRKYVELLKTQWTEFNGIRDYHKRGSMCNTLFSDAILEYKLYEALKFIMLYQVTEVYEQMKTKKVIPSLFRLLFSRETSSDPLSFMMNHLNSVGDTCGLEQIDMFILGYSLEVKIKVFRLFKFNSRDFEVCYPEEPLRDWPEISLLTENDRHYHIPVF
Procedure, shortened: as §1

OTUB1 = OTUB1 (UniProt Q96FW1)
Procedure, shortened: as §1

OTUD4 = molecular target: T4, OTUD4 (UniProt Q01804)
T4 sequence (whole entry): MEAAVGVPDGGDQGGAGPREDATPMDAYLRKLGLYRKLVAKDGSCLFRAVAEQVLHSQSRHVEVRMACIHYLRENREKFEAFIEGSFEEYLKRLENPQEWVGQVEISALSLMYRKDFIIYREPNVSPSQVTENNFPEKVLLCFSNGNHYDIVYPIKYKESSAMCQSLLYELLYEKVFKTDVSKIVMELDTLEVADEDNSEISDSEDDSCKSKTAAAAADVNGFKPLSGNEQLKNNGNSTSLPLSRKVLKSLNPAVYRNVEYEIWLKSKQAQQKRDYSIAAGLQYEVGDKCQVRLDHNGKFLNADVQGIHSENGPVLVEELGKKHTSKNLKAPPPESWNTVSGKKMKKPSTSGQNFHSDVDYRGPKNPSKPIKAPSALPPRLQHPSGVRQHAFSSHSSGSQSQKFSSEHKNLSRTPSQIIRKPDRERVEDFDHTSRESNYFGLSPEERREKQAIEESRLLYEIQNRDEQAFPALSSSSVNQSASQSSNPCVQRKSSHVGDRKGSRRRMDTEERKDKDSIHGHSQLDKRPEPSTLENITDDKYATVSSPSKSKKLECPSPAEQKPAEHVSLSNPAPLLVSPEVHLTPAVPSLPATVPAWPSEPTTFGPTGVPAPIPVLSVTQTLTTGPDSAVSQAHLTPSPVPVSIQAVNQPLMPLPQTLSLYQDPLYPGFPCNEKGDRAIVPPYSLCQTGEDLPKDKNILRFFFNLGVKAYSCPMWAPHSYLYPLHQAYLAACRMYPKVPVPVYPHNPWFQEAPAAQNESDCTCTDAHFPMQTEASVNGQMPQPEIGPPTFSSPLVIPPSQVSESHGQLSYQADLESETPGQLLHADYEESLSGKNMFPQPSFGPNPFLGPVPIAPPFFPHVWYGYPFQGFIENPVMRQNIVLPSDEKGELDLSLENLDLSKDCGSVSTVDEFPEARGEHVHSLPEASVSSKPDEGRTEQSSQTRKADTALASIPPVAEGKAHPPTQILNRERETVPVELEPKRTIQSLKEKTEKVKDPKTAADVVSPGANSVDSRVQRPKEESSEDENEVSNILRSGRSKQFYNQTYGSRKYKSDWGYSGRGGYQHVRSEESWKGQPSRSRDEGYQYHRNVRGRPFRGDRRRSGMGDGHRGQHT
Procedure, shortened: as §1

OTUD5 = molecular target: T5, OTUD5 (UniProt Q96G74)
T5 sequence (whole entry): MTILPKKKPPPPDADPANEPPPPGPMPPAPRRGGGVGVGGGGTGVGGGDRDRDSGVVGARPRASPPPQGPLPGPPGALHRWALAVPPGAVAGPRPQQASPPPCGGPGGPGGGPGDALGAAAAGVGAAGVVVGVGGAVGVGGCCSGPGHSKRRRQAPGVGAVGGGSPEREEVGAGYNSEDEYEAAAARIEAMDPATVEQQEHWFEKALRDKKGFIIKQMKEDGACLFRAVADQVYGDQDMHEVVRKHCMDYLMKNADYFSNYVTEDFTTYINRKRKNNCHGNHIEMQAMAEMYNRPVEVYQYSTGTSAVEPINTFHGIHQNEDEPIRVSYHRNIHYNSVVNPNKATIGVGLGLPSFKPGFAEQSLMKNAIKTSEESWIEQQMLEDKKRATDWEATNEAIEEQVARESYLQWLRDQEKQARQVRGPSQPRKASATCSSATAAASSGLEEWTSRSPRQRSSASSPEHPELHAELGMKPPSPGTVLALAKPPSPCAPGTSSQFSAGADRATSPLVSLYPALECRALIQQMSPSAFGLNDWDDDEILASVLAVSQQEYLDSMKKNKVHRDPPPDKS
Procedure, shortened: as §1

Measured: log2 ratio of Biotin-Ahx-Ub-VS probe labelling

Chain of EIF3H (O15372 whole entry): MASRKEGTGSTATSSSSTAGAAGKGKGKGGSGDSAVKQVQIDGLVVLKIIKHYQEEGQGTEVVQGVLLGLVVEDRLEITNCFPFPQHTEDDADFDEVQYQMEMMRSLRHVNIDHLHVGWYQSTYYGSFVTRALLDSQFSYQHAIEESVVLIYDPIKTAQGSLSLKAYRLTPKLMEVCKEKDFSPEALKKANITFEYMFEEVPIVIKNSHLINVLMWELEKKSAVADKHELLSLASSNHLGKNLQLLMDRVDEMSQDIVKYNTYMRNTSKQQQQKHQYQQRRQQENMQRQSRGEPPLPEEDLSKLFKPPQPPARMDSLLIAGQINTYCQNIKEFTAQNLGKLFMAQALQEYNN
Chain of EIF3F (O00303 whole entry): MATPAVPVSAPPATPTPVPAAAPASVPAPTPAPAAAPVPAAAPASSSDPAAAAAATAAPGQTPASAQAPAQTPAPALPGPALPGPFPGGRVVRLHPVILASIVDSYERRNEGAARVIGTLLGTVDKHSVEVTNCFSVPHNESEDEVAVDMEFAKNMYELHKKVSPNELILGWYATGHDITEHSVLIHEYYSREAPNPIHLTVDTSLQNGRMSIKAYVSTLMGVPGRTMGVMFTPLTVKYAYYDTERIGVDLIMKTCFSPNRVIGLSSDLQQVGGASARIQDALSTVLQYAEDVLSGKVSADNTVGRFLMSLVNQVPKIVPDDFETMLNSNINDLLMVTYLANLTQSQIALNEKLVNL
Chain of ATXN3 (P54252 whole entry): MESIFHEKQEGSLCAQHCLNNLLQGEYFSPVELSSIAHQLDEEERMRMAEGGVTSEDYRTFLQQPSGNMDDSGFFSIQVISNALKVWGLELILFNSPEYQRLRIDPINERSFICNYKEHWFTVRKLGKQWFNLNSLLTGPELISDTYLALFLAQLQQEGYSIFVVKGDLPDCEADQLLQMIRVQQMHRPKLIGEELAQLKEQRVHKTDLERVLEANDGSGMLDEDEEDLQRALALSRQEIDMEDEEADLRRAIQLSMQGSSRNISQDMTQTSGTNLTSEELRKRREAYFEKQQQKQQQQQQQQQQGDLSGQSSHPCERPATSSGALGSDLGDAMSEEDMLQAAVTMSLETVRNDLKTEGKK
Chain of OTUB1 (Q96FW1 whole entry): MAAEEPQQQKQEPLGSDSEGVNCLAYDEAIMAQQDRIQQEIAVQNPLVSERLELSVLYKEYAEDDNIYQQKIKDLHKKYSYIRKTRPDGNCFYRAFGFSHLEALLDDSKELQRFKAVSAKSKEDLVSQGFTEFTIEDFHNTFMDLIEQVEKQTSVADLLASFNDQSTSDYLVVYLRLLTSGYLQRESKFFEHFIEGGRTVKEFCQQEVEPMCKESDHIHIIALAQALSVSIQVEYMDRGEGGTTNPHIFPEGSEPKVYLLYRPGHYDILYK

COCC1C=CCCN1C(=O)CCl (centres undefined)
inactive: ALG13 0.0362 | ATXN3 -0.232 | BAP1 -0.527 | EIF3F -0.011 | EIF3H 0.276 | FAM105A 0.371 | OTUB1 0.0515 | OTUD4 -0.452 | OTUD5 -0.298

— the supplement of paper PMC11732987, “Enantioselective OTUD7B fragment discovery through chemoproteomics screening and high-throughput optimisation” (Communications Chemistry, 2025)
